Test results taken from PubChem BioAssay (Tox21).
A number with no mark means an inactive call. The source made the active and inactive calls. The call rests on the fitted dose curve; in most records, active means well fitted curve in the direction sought with a large enough effect in the repeat runs; inconclusive means weak or mixed curves; inactive means flat fitted curve, though single readings scatter.

Assay: qHTS assay to test for compound auto fluorescence at 460 nm (blue) in HEK293 cell free culture (AID 720681)
Conditions: cell-free medium, autofluorescence 405/460 nm (blue); series mostly up to 91.3 µM; fluorescence, % of fluorescent control: at the top concentration
From the text: U.S. Tox21 Program National Center for Advancing Translational Sciences [NCATS] NIH Chemical Genomics Center [NCGC] U.S. Environmental Protection Agency [EPA] National Institutes of Environmental Health Sciences [NIEHS] National Toxicology Program [NTP] U.S. Food and Drug Administration [FDA] Tox21 Assay Overview: Compound auto fluorescence often interferes with screening of the compound library against various biological targets and signaling pathways. Some of these compounds may have fluorophoric properties. Such properties may interfere with the assay outputs resulting in false positives and/or negatives. To decrease such complications and ensure the compound activities are relevant in terms of biological response, the Tox21 10K compound library was screened for auto fluorescence. From the fluorophores used as reporter signals in our screening assays, the auto fluorescence equivalencies of compounds against three fluorophores have been evaluated: Triamterene, Fluorescein and Rose Bengal sodium for blue, green and red fluorescence, respectively. The fluorescence intensities were measured using Excitation/Emission wavelengths at 405/460nm, 485/535nm and 540/590nm for blue, green and red labels, respectively. This assay includes the blue fluorescence data.
Tox21 Assay Protocol Summary: 5 uL of culture medium (DMEM containing 10% FBS) per well was dispensed into black wall/clear bottom 1536-well plates using a Multidrop Combi Dispenser (ThermoFisher Scientific, Waltham, MA). After 23 nL compound or DMSO vehicle was transferred into assay plate by a pintool work station (Kalypsys, San Diego, CA), fluorescence intensities in the assay plates were measured by an Envision (PerkinElmer, Shelton, CT) plate reader using three labels for measuring blue, green and red fluorescence at […] 460, 535 and 590nm respectively.
On the % scale 0 is the no-effect control and ±100 the full control effect.

SMILES | fluorescence, % of fluorescent control | Potency
COc1cccc(Br)c1 | 0.0009% | 
OCCCCCCO | 0% [at 95.7 µM] | 
CC(C)COC(=O)c1ccccc1O | -0.19% | 
O=C(O)c1ccccc1-c1ccc(C(F)(F)F)cc1 | 0.0108% [at 46 µM] | 
OCC(O)[C@@H](O)[C@H](O)[C@H](O)CO[C@H]1O[C@H](CO)[C@@H](O)[C@H](O)[C@H]1O (stereo not given in full) | -0.195% | 
CCCOCC(C)OCC(C)O (stereo not given) | 0.115% [at 95.7 µM] | 
CCN(CC)S(=O)(=O)c1ccc(C(=O)O)cc1 | 0.0086% [at 46 µM] | 
NC(=O)Nc1nc2ccccc2[nH]1 | 0.147% | 
CCO[Si](CCCN=C=O)(OCC)OCC | 0.0389% | 
C=C(C)[C@H]1CC=C(C)CC1 | -0.0124% | 
O=Cc1ccccc1[N+](=O)[O-] | -0.0006% | 
CCCCC1CCCCC(=O)O1 (stereo not given) | -0.0917% | 
Nc1cc(C(Cl)=C(Cl)Cl)c(S(N)(=O)=O)cc1S(N)(=O)=O |  | inactive
CCCCCCCCN(C)CCCCCCCC | -0.222% [at 95.7 µM] | 
Nc1[nH]c(=O)ncc1F | 0.0652% [at 18.6 µM] | 
CC(=O)OC(C)(C)C | 0.0334% | 
O=S(=O)(O)c1ccccc1O | -0.106% | 
CO |  | inactive
CC/C=C\CCCCO | -0.0156% | 
NC(=O)c1c(Cl)cccc1Cl | -0.0517% | 

SMILES | fluorescence, % of fluorescent control | Potency
CCC(=O)/C=C/c1ccc(OC)cc1 | -0.336% | 
NC(=O)c1ncn([C@@H]2O[C@H](CO)[C@@H](O)[C@H]2O)c1N | -0.116% [at 46 µM] | 
COc1cc(C(=O)N2CCOCC2)cc(OC)c1OC |  | inactive
CCCC(C)CO (stereo not given) | -0.05% | 
O=C(O)/C=C/c1ccc(/C=C/C(=O)O)cc1 | 0.0011% [at 46 µM] | 
Cc1onc(-c2ccccc2)c1-c1ccc(S(N)(=O)=O)cc1 | -0.033% [at 46 µM] | 
CCCCc1ccc(N)cc1 | -0.164% | 
CN(C)C(=O)Nc1ccccc1 | -0.0259% | 
CN1[C@@H]2CC[C@H]1CC(NC(=O)n1c(=O)[nH]c3ccccc31)C2 (stereo not given in full) | -0.123% [at 46 µM] | 
CCC(C)(C)C1CCC(OC)CC1 (stereo not given) | -0.0348% | 
Cc1ccc(N)cc1[N+](=O)[O-] | -0.262% | 
Nc1ccn(C2CO[C@H](CO)O2)c(=O)n1 (stereo not given in full) | -0.175% [at 46 µM] | 
O=C1C(CCS(=O)c2ccccc2)C(=O)N(c2ccccc2)N1c1ccccc1 (stereo not given) | 0.0823% [at 18.6 µM] | 
CSc1ccc(C=O)cc1 | -0.229% | 
CCCCC=O | -0.112% | 
NS(=O)(=O)c1cc2c(cc1C(F)(F)F)NC(Cc1ccccc1)NS2(=O)=O (stereo not given) | 0.419% [at 18.6 µM] | 
C1CCCCCCCCCCC1 | -0.122% [at 18.6 µM] | 
C=C[Si](OC)(OC)OC | 0.0216% | 
C[N+](C)(C)CC[N+]1(C)Cc2c(Cl)c(Cl)c(Cl)c(Cl)c2C1 | -0.015% [at 46 µM] | 
CN(C)CCOC(c1ccc(Cl)cc1)c1ccccn1 (stereo not given) | 0.0645% [at 46 µM] | 
